From PubChem BioAssay AID623866 (Sanford-Burnham Center for Chemical Genomics, 2012)
The list shows a part of the results. Activity calls are given as the source filed them. No rule for the calls is given here.

These compounds were tested against Tyrosine-protein phosphatase non-receptor type 5 (Homo sapiens) (UniProt P54829) (assay: STEP phosphatase inhibitor hit confirmation, biochemical, fluorescence intensity, single concentration (AID 623866;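 also: 0% = enzyme with substrate plus DMSO and 100% = substrate without enzyme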)). Conditions: recombinant STEP, OMFP fluorogenic substrate, at 20 µM, active compounds read high.
Tyrosine-protein phosphatase non-receptor type 5 (Homo sapiens), sequence (P54829 whole entry, looked up): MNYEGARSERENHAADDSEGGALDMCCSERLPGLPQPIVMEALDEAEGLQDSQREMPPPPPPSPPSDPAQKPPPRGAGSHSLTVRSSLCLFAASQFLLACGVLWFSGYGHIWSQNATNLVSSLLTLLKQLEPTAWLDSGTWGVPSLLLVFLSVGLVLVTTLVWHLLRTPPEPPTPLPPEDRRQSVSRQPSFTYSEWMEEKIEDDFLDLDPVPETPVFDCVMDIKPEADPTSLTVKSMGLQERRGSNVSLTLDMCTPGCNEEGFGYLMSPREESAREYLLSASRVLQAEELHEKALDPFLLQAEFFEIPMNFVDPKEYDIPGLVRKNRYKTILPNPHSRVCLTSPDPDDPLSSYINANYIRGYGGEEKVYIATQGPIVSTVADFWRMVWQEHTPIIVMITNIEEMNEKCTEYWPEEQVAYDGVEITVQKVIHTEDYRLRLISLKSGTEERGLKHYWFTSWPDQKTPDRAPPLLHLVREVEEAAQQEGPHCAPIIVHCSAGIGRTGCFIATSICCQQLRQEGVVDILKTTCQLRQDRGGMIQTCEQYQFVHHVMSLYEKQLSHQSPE

inhibition, inactive:
CCCS(=O)(=O)N1CCCC(C(=O)NCc2ccco2)C1 (centres undefined) 1.82%
O=C(COc1cccc(F)c1)Oc1ccc(C(=O)c2ccccc2)cc1 12.2%
Cc1ccn2c(-c3csc(Nc4ccc(C(=O)O)cc4)n3)c(C)nc2c1 -1.96%
O=C(Nc1cccnc1)c1cc2cc(Br)ccc2oc1=O 8.13%
COCCN(C(=S)Nc1ccccc1OC)C1CCN(C(C)C)CC1 7.61%
C/C=C/C(=O)Nc1ccc(N2CCN(c3ccc(C(F)(F)F)cn3)CC2)nc1 12.4%
O=C(CSC(=S)N1CCCCC1)c1c(F)cccc1F -5.75%
COc1ccc2[nH]c(=O)c(-c3noc(-c4ccc(F)cc4)n3)cc2c1 8.96%
Nc1c(Cl)cc(-c2csc(N3CCCC3c3nc4cc(Cl)c(Cl)cc4n3CCOCCO)n2)cc1Cl (centres undefined) 20.3%
Cc1ccccc1CC1(CO)CCCN(C(=O)c2cc(-c3ccccc3)no2)C1 (centres undefined) 0.313%
Cc1ccc(CNC(=O)CSc2nnc3c(n2)[nH]c2ccc(F)cc23)cc1 -0.633%
CCc1ccc(NC(=O)CS(=O)CC(=O)NCCCc2ccccc2)cc1 (centres undefined) -4.12%
N#Cc1ccc(C(=O)Nc2cccc3cccnc23)c(F)c1 -3.4%
Cc1cc(C(=O)N2CCN(c3ccccn3)CC2)c(C)o1 7.4%
COCc1c(C(=O)N/N=C/C2CC=CCC2)nnn1-c1nonc1N (centres undefined) -1.89%
Cc1ccc(OCC(=O)Nc2ccc(-c3nc4ncccc4o3)cc2)cc1 23.6%
Cc1ccc(-c2nnc(-c3ccc(NC(=O)c4cccs4)cc3)o2)cc1 10.7%

inhibition, active:
O=C(N/N=C/c1cccc(Br)c1)c1ccc(N2CCCC2=O)cc1 41.4%
C/C(=N\Nc1ccc(S(N)(=O)=O)cc1[N+](=O)[O-])c1cccs1 64.7%
Cc1c(CCC(=O)O)c(=O)oc2c(C)c(OCc3ccccc3Cl)ccc12 42.7%
O=C(NN=Cc1ccccc1O)NN=Cc1ccccc1O 90.1%
O=C(N/N=C/c1coc2ccccc2c1=O)c1cc2ccccc2o1 24.4%
Cc1ccc(S(=O)(=O)c2c[nH]c3ccc(Cl)cc3c2=O)cc1 23.8%
N#Cc1c(-c2cccs2)nc(SCC(=O)c2ccc(Br)cc2)[nH]c1=O 103%
